# Laboratory results taken from the supplement of paper PMC11732987, “Enantioselective OTUD7B fragment discovery through chemoproteomics screening and high-throughput optimisation” (Communications Chemistry, 2025).
# A number with no mark means an inactive call.
# Columns and labels:
# Test in all cases: log2 ratio of Biotin-Ahx-Ub-VS probe labelling (fragment/DMSO); higher = less target engagement (more negative = stronger competition), active = hit call of the paper (q ≤ 0.05, log2 ratio ≤ -1)
# Conditions in all cases: compound concentration: 200 uM; treatment time: 3 h
# USP19 = target: T1, USP19 (UniProt O94966)
# T1 sequence (whole entry): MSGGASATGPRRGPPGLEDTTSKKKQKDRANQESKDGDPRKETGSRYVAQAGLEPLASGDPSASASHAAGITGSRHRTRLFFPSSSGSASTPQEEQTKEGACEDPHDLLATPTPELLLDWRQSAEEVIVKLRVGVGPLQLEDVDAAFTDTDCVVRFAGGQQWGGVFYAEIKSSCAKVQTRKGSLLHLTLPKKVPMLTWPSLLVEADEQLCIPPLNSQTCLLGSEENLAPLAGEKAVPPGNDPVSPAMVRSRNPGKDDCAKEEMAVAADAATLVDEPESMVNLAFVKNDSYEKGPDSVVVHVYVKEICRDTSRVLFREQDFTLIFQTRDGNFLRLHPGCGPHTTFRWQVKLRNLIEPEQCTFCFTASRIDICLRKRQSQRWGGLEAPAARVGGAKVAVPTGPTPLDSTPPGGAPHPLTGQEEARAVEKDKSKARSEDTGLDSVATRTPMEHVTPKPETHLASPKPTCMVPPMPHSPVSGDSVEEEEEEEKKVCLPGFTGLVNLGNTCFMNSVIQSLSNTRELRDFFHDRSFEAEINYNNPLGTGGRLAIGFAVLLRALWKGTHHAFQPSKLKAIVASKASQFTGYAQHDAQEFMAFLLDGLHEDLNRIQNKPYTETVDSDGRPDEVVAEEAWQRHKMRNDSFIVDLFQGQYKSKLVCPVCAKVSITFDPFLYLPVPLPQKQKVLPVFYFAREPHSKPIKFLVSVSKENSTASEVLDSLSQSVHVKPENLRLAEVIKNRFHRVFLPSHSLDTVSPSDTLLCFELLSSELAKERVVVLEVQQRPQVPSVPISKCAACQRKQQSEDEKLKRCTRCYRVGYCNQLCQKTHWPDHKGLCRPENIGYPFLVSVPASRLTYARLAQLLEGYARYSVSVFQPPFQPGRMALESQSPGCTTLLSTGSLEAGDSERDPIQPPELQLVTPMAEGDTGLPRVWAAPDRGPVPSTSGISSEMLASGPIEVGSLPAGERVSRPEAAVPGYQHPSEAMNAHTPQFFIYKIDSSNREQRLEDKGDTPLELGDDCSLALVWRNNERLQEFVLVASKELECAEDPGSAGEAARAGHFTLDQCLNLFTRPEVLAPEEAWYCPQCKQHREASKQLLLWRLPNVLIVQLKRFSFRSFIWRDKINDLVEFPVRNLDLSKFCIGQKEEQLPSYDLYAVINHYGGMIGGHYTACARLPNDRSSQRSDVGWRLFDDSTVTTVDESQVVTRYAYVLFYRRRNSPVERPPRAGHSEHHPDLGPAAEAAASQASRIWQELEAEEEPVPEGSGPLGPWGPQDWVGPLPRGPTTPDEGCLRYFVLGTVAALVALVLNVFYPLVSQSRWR
# Method in brief: (§1)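 HEK293T lysate in Tris/CHAPS/IGEPAL buffer with protease inhibitors (495 µg per sample) was given fragment at 200 µM or vehicle for 3 h, in triplicate. It then received Biotin-Ahx-Ub-VS at 0.5 µM final for 1 h. Labelled DUBs were NeutrAvidin-enriched, digested with LysC and trypsin, and run by diaPASEF LC-MS/MS. Values are average log2 fragment/vehicle ratios by unpaired t-test on global-median-normalised Spectronaut quantities of proteins with ≥2 unique peptides.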
# USP22 = target: T2, USP22 (UniProt Q9UPT9)
# T2 sequence (whole entry): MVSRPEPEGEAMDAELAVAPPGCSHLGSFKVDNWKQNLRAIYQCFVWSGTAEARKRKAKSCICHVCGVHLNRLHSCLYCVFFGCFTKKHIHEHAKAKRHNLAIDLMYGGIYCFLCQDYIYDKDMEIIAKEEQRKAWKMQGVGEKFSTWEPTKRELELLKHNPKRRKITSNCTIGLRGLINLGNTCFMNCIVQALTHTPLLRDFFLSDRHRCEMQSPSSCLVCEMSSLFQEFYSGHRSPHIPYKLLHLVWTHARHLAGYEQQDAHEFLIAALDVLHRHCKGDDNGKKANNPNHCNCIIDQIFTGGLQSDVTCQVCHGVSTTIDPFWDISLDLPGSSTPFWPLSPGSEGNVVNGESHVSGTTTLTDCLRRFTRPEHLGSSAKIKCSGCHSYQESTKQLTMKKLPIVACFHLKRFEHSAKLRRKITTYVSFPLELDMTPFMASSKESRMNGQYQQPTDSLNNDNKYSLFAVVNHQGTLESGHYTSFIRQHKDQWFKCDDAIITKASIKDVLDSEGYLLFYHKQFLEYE
# Method in brief: as §1
# USP24 = USP24 (UniProt Q9UPU5)
# Sequence of USP24 (Q9UPU5 whole entry): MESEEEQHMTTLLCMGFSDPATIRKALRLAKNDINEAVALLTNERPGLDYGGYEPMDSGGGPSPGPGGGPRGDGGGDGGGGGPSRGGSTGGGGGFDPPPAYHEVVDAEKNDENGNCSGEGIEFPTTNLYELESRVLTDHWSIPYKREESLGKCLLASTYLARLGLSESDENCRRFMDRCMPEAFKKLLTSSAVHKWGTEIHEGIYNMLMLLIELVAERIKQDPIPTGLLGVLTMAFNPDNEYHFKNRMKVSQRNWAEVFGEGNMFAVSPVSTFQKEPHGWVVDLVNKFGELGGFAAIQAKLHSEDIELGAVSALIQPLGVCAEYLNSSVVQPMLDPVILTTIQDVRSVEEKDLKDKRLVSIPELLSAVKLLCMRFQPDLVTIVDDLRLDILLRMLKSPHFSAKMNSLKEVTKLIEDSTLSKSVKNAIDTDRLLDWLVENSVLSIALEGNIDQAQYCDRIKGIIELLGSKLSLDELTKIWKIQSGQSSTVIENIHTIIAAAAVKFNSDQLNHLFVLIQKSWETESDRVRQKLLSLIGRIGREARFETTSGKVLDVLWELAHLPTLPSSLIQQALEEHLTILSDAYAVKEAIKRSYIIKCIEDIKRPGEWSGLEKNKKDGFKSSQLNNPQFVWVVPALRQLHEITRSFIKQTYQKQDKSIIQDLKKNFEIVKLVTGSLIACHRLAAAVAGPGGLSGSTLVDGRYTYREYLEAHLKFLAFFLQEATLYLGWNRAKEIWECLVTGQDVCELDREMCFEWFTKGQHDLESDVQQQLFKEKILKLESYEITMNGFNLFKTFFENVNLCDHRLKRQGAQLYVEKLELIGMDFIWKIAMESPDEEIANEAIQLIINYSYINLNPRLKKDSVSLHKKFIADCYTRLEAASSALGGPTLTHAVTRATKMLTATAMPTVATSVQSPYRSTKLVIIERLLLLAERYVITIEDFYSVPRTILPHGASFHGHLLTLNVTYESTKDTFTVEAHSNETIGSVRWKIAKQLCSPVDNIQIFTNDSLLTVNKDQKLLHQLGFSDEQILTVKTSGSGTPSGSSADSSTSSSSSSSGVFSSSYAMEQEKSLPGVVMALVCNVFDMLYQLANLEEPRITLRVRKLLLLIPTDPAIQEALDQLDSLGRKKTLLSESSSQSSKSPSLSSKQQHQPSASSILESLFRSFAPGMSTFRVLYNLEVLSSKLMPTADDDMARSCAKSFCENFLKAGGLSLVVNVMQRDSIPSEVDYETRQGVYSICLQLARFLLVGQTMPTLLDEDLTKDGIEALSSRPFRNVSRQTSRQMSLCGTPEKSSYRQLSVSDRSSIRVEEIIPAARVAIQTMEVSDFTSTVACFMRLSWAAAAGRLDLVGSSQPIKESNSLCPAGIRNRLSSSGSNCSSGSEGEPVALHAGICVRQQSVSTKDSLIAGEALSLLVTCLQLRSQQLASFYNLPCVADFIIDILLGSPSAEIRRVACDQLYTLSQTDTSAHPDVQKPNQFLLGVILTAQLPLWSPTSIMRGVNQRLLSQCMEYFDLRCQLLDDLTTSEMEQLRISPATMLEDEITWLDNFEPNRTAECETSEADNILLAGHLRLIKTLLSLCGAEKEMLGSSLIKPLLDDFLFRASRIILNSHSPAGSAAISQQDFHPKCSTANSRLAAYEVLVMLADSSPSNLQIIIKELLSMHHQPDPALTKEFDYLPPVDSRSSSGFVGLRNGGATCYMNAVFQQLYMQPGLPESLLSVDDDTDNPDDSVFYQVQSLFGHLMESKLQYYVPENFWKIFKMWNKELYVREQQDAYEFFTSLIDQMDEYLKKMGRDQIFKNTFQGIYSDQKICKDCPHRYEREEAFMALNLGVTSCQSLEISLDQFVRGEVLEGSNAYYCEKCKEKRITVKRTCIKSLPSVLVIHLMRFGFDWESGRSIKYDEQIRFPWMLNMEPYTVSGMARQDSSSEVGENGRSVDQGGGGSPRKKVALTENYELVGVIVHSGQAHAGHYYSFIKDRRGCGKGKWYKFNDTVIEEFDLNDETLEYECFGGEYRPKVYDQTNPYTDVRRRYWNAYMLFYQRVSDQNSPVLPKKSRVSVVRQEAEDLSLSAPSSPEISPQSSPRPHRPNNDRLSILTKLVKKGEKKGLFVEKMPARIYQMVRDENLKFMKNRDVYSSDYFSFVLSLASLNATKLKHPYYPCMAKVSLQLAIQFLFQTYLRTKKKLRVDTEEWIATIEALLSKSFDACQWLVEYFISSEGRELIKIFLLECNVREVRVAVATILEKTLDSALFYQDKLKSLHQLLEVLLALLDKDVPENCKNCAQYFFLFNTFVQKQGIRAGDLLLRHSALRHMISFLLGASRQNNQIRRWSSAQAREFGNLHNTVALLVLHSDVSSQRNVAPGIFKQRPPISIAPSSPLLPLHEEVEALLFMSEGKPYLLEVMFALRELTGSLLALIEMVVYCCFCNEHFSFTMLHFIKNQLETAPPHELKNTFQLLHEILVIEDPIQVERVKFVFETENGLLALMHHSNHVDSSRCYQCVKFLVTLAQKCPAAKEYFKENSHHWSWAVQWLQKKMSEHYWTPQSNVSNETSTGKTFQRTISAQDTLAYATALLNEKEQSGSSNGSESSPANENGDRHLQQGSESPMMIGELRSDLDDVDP
# Method in brief: as §1
# USP25 = target: T3, USP25 (UniProt Q9UHP3)
# T3 sequence (whole entry): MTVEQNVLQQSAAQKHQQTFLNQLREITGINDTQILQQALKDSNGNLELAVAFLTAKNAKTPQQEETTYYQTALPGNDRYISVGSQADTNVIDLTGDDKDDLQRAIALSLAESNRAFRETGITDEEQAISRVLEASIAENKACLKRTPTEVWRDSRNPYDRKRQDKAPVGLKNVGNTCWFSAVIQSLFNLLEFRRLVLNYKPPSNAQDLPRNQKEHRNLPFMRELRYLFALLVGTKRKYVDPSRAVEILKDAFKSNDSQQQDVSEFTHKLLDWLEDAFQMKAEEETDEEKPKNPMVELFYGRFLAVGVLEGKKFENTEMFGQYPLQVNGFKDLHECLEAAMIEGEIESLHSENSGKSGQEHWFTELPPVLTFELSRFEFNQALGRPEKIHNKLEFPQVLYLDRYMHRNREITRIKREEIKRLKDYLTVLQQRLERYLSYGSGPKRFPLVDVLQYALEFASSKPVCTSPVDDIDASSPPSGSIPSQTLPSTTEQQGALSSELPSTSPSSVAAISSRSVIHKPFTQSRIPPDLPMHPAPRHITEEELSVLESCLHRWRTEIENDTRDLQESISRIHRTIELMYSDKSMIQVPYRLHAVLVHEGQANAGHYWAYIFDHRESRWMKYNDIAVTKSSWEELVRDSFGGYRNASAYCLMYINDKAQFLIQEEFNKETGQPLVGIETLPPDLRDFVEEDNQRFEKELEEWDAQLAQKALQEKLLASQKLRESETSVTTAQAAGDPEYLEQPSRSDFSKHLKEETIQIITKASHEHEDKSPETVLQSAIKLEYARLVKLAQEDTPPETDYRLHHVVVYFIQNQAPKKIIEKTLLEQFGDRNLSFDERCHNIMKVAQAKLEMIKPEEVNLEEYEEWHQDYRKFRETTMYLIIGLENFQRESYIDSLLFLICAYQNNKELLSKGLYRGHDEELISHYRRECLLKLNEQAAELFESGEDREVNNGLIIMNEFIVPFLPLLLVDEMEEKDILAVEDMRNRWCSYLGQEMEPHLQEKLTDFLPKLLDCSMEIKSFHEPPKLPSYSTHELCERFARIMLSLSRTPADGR
# Method in brief: as §1
# USP28 = target: T4, USP28 (UniProt Q96RU2)
# T4 sequence (whole entry): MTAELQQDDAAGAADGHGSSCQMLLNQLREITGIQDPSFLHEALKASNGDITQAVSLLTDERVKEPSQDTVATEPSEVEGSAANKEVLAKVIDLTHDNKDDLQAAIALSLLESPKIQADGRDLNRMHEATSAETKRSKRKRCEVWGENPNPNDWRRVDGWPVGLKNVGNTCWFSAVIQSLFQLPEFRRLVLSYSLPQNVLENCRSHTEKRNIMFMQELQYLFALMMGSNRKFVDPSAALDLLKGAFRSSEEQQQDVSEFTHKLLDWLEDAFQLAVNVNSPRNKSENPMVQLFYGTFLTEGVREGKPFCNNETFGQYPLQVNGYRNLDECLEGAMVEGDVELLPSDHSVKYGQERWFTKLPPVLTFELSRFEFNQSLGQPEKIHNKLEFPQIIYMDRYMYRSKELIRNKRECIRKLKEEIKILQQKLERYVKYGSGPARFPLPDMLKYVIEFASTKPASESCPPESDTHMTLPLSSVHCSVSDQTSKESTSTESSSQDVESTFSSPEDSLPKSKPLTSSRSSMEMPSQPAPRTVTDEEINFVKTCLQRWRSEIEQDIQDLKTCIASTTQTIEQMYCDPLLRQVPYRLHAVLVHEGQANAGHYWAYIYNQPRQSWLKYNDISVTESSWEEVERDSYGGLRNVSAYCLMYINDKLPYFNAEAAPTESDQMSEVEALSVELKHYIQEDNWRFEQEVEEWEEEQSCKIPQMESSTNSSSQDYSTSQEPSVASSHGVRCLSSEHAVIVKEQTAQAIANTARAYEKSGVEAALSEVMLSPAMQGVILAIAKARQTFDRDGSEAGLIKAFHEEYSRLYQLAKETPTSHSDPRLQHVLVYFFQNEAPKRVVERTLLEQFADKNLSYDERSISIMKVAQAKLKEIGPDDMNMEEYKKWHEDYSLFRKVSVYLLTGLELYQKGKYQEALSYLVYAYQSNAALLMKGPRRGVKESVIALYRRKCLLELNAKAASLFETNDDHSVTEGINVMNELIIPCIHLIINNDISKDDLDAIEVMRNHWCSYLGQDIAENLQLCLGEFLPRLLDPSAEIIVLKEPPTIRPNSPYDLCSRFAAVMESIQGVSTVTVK
# Method in brief: as §1
structure (smiles),measurement,setting,value
Cc1ccc(C)c(NC(=O)CCl)c1,log2 ratio of Biotin-Ahx-Ub-VS probe labelling,USP19,-0.203
same,log2 ratio of Biotin-Ahx-Ub-VS probe labelling,USP22,-0.27
same,log2 ratio of Biotin-Ahx-Ub-VS probe labelling,USP24,-0.729
same,log2 ratio of Biotin-Ahx-Ub-VS probe labelling,USP25,-1.41 (active)
same,log2 ratio of Biotin-Ahx-Ub-VS probe labelling,USP28,-1.56 (active)
